Test results as given in PubChem BioAssay (NCATS).
Inconclusive results are not listed. Unmarked numbers belong to inactive results. Activity calls are given as the source filed them. Calls follow the shape of the dose curve; as a rule, active = well fitted inhibition curve with a large enough effect; inconclusive = small, poorly fitted or top-dose-only effect; inactive = flat fitted curve, though single readings scatter. Where a SMILES comes first, the peptide text is derived from it. Bridges are numbered along the chain shown (N, C = ends). [ ]: non-standard residue; d: D form. hArg = N=C(N)NCCCC[C@H](N)C(=O)O; Mpa = O=C(O)CCS

The compounds below were run against Glutathione peroxidase 1 (Homo sapiens) (UniProt P07203) (assay: Primary qHTS Assay for Inhibitors of Recombinant Selenoprotein Glutathione Peroxidase 1 (GPX1) (AID 1845191)). Conditions: recombinant GPX1, GR-coupled NADPH fluorescence, 15 min; series mostly up to 48.8 µM; activity, negative = inhibition: at the top concentration.
In short: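 10 nM GPX1 + cpd, 30 min RT; start w/ 1 mM GSH, 0.5 mM cumene hydroperoxide, 0.5 mM NADPH, 100 nM GR, 0.01% BSA; buffer 50 mM Tris-HCl pH 7.5, 2 mM EDTA, 150 mM NaCl; Fl 340/450, 0 & 15 min.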
% is scaled to controls: 0 for no effect and ±100 for the full control effect.
Also: nearly all actives have a fitted effect of over 65% in size.

Glutathione peroxidase 1 (Homo sapiens), sequence (P07203 whole entry, looked up): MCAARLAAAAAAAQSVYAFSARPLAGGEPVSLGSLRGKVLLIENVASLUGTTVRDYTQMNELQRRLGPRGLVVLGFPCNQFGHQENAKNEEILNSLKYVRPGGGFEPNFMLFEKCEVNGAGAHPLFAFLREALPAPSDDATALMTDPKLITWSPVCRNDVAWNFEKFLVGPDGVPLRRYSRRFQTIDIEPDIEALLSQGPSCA

**Q.** With NC(=O)[C@@H]1CSSCCC(=O)N[C@@H](CCCCN=C(N)N)C(=O)NCC(=O)N[C@@H](CC(=O)O)C(=O)N[C@@H](Cc2c[nH]c3ccccc23)C(=O)N2CCC[C@H]2C(=O)N1 ([Mpa][hArg]GDWPC-NH2; disulfide 1-7) as the compound, how does the “outcome” value read?
**A.** inactive

**Q.** For CCCCCCCCCCCCCCCCC(C(=O)O)C(O)(CC(=O)O)C(=O)O (centres undefined), which “activity, negative = inhibition” value is on record?
**A.** 1.44%

**Q.** COC(=O)c1cccnc1 was tested. Which “outcome” value did it give?
**A.** inactive

**Q.** For NC(N)=NS(=O)(=O)c1ccc(N)cc1, which “activity, negative = inhibition” value is on record?
**A.** -6.01%

**Q.** Which “outcome” value does the source give for Cc1c(C)c2c(c(C)c1OC(=O)c1cccnc1)CC[C@@](C)(CCC[C@H](C)CCC[C@H](C)CCCC(C)C)O2 here?
**A.** inactive

**Q.** Which “activity, negative = inhibition” value does the source give for NC(=O)c1ccc([N+](=O)[O-])cc1Cl here?
**A.** -2.46%

**Q.** Which “activity, negative = inhibition” value does the source give for COc1ccc(C(=O)NCc2ccc(OCCN(C)C)cc2)cc1OC here?
**A.** 1.34%

**Q.** How did the “outcome” value turn out when CCS(=O)(=O)CCn1c([N+](=O)[O-])cnc1C was run?
**A.** inactive

**Q.** How did the “activity, negative = inhibition” value turn out when CC(=O)Nc1ccccc1 was run?
**A.** 2.17%

**Q.** With O=C(O)CCC(=O)O as the compound, how does the “activity, negative = inhibition” value read?
**A.** -2.3%

**Q.** With CC[N+](CC)(CC(=O)Nc1c(C)cccc1C)Cc1ccccc1 as the compound, how does the Potency read?
**A.** inactive

**Q.** For NC(=O)CC[C@@H](N)C(=O)O, which “activity, negative = inhibition” value is on record?
**A.** -5.03%

**Q.** With O=C(O)CNC(=O)c1ccccc1I as the compound, how does the “activity, negative = inhibition” value read?
**A.** -7.27%

**Q.** How did the “activity, negative = inhibition” value turn out when CN/C(=C\[N+](=O)[O-])NCCSCc1csc(CN(C)C)n1 was run?
**A.** -24.6%

**Q.** Which “activity, negative = inhibition” value does the source give for O=C(/C=C/c1ccccc1)OCc1ccccc1 here?
**A.** 4.04%

**Q.** Which “activity, negative = inhibition” value does the source give for CCCCOC(=O)c1ccc(N)cc1 here?
**A.** -6.85%

**Q.** How did the “activity, negative = inhibition” value turn out when CC(C)C[C@@H](N)C(=O)O was run?
**A.** -39.3% [at 27.7 µM]

**Q.** How did the “outcome” value turn out when CC(C)(C)C(=O)OCOC(=O)[C@@H]1N2C(=O)[C@@H](NC(=O)[C@H](N)c3ccccc3)[C@H]2SC1(C)C was run?
**A.** inactive

**Q.** O=C(OOC(=O)c1ccccc1)c1ccccc1 was tested. Which “activity, negative = inhibition” value did it give?
**A.** -14.8%

**Q.** COc1ccccc1OC(=O)Oc1ccccc1OC was tested. Which “outcome” value did it give?
**A.** inactive

**Q.** For C[C@@H]1O[C@@H](OC[C@H]2O[C@@H](Oc3c(-c4ccc(O)c(O)c4)oc4cc(O)cc(O)c4c3=O)[C@H](O)[C@@H](O)[C@@H]2O)[C@H](O)[C@H](O)[C@H]1O, which “activity, negative = inhibition” value is on record?
**A.** 1.15%

**Q.** How did the “activity, negative = inhibition” value turn out when CCCCCCCCCCCCCCCCCCO was run?
**A.** 2.42%

**Q.** For CC1CCN(CCCC(=O)c2ccc(F)cc2)CC1, which “activity, negative = inhibition” value is on record?
**A.** -2.51%

**Q.** Which “outcome” value does the source give for O=C(O)CCCc1ccccc1 here?
**A.** inactive

**Q.** Which “activity, negative = inhibition” value does the source give for CC(C(=O)O)c1ccc2c(c1)Cc1cccnc1O2 (centres undefined) here?
**A.** -7.86%

**Q.** How did the “outcome” value turn out when NS(=O)(=O)c1cc(-c2nn[nH]n2)c(NCc2cccs2)cc1Cl was run?
**A.** inactive

**Q.** How did the “activity, negative = inhibition” value turn out when CCOc1cc(NC(C)=O)ccc1C(=O)OC was run?
**A.** 2.56%

**Q.** Which “activity, negative = inhibition” value does the source give for Cc1c(N(C)C)c(=O)n(-c2ccccc2)n1C here?
**A.** -4.21%

**Q.** How did the “activity, negative = inhibition” value turn out when O=C(Cn1ccnc1[N+](=O)[O-])NCc1ccccc1 was run?
**A.** 4.42%

**Q.** COc1ccccc1Oc1c(NS(=O)(=O)c2ccc(C(C)(C)C)cc2)nc(-c2ncccn2)nc1OCCO was tested. Which “activity, negative = inhibition” value did it give?
**A.** -24%

**Q.** Which “outcome” value does the source give for O=S1(=O)OC(c2ccc(O)cc2)(c2ccc(O)cc2)c2ccccc21 here?
**A.** inactive

**Q.** With CC1CC(OC(=O)c2ccccc2O)CC(C)(C)C1 (centres undefined) as the compound, how does the “outcome” value read?
**A.** inactive

**Q.** How did the “activity, negative = inhibition” value turn out when Cc1cc(C)nc(NS(=O)(=O)c2ccc(N)cc2)n1 was run?
**A.** 3.38%

**Q.** Which “activity, negative = inhibition” value does the source give for C[C@@H](N)C(=O)O here?
**A.** -23.5%

**Q.** With Cc1cc(O)cc(C)c1Cl as the compound, how does the “outcome” value read?
**A.** inactive

**Q.** Which “activity, negative = inhibition” value does the source give for CC(=O)NCc1c(I)c(NC(C)=O)c(I)c(C(=O)O)c1I here?
**A.** 2.11%

**Q.** For CCc1cccc(CC)c1NC(=O)CN(CC(=O)O)CC(=O)O, which “activity, negative = inhibition” value is on record?
**A.** 3.6%

The compounds below were run against Phospholipid hydroperoxide glutathione peroxidase GPX4 (Homo sapiens) (UniProt P36969) (assay: Primary qHTS Assay for Inhibitors of Recombinant Selenoprotein Glutathione Peroxidase 4 (GPX4) (AID 1845192; also: potency is read from the fitted curve at half-maximal effect)). Conditions: recombinant GPX4, GR-coupled NADPH fluorescence, 15 min; series mostly up to 50 µM; activity change, negative = inhibition: at the top concentration.
In short: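 NADPH consumption, followed by fluorescence at 340/450 nm between 0 and 15 min, reports GPX4 activity via coupled glutathione reductase (100 nM). Enzyme 200 nM was pre-exposed to compound 30 min; 0.5 mM cumene hydroperoxide and 1 mM GSH served as substrates.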

Phospholipid hydroperoxide glutathione peroxidase GPX4 (Homo sapiens), sequence (P36969 whole entry, looked up): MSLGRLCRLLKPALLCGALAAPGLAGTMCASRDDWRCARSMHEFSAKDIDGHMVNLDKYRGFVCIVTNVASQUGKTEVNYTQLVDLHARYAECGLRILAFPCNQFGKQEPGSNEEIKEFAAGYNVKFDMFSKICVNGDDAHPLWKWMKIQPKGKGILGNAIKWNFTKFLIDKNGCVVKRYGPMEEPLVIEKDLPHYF

**Q.** NC(=O)[C@@H]1CSSCCC(=O)N[C@@H](CCCCN=C(N)N)C(=O)NCC(=O)N[C@@H](CC(=O)O)C(=O)N[C@@H](Cc2c[nH]c3ccccc23)C(=O)N2CCC[C@H]2C(=O)N1 ([Mpa][hArg]GDWPC-NH2; disulfide 1-7) was tested. Which “activity change, negative = inhibition” value did it give?
**A.** -1.39%

**Q.** Which Potency does the source give for CCCCCCCCCCCCCCCCC(C(=O)O)C(O)(CC(=O)O)C(=O)O (centres undefined) here?
**A.** 4.47 µM (active)

**Q.** Which “outcome” value does the source give for COC(=O)c1cccnc1 here?
**A.** inactive

**Q.** For NC(N)=NS(=O)(=O)c1ccc(N)cc1, which “activity change, negative = inhibition” value is on record?
**A.** 4.91%

**Q.** Which “activity change, negative = inhibition” value does the source give for Cc1c(C)c2c(c(C)c1OC(=O)c1cccnc1)CC[C@@](C)(CCC[C@H](C)CCC[C@H](C)CCCC(C)C)O2 here?
**A.** 4.55%

**Q.** NC(=O)c1ccc([N+](=O)[O-])cc1Cl was tested. Which “activity change, negative = inhibition” value did it give?
**A.** 1.7%

**Q.** Which “outcome” value does the source give for COc1ccc(C(=O)NCc2ccc(OCCN(C)C)cc2)cc1OC here?
**A.** inactive

**Q.** Which “outcome” value does the source give for CCS(=O)(=O)CCn1c([N+](=O)[O-])cnc1C here?
**A.** inactive

**Q.** For CC(=O)Nc1ccccc1, which “outcome” value is on record?
**A.** inactive

**Q.** Which “activity change, negative = inhibition” value does the source give for O=C(O)CCC(=O)O here?
**A.** 4.4%

**Q.** Which Potency does the source give for CC[N+](CC)(CC(=O)Nc1c(C)cccc1C)Cc1ccccc1 here?
**A.** inactive

**Q.** Which “activity change, negative = inhibition” value does the source give for NC(=O)CC[C@@H](N)C(=O)O here?
**A.** -5.5%

**Q.** O=C(O)CNC(=O)c1ccccc1I was tested. Which “activity change, negative = inhibition” value did it give?
**A.** -7.47%

**Q.** Which “outcome” value does the source give for CN/C(=C\[N+](=O)[O-])NCCSCc1csc(CN(C)C)n1 here?
**A.** inactive

**Q.** O=C(/C=C/c1ccccc1)OCc1ccccc1 was tested. Which “activity change, negative = inhibition” value did it give?
**A.** -10.7%

**Q.** For CCCCOC(=O)c1ccc(N)cc1, which “activity change, negative = inhibition” value is on record?
**A.** -8.35%

**Q.** With CC(C)C[C@@H](N)C(=O)O as the compound, how does the “activity change, negative = inhibition” value read?
**A.** -11.8% [at 27.8 µM]

**Q.** With CC(C)(C)C(=O)OCOC(=O)[C@@H]1N2C(=O)[C@@H](NC(=O)[C@H](N)c3ccccc3)[C@H]2SC1(C)C as the compound, how does the “activity change, negative = inhibition” value read?
**A.** -13.1%

**Q.** How did the “activity change, negative = inhibition” value turn out when O=C(OOC(=O)c1ccccc1)c1ccccc1 was run?
**A.** -1.26%

**Q.** For COc1ccccc1OC(=O)Oc1ccccc1OC, which “outcome” value is on record?
**A.** inactive

**Q.** Which “outcome” value does the source give for C[C@@H]1O[C@@H](OC[C@H]2O[C@@H](Oc3c(-c4ccc(O)c(O)c4)oc4cc(O)cc(O)c4c3=O)[C@H](O)[C@@H](O)[C@@H]2O)[C@H](O)[C@H](O)[C@H]1O here?
**A.** inactive

**Q.** Which “activity change, negative = inhibition” value does the source give for CCCCCCCCCCCCCCCCCCO here?
**A.** 2.39%

**Q.** With CC1CCN(CCCC(=O)c2ccc(F)cc2)CC1 as the compound, how does the “outcome” value read?
**A.** inactive

**Q.** How did the “outcome” value turn out when O=C(O)CCCc1ccccc1 was run?
**A.** inactive

**Q.** Which “activity change, negative = inhibition” value does the source give for CC(C(=O)O)c1ccc2c(c1)Cc1cccnc1O2 (centres undefined) here?
**A.** -10.5%

**Q.** Which “outcome” value does the source give for NS(=O)(=O)c1cc(-c2nn[nH]n2)c(NCc2cccs2)cc1Cl here?
**A.** inactive

**Q.** With CCOc1cc(NC(C)=O)ccc1C(=O)OC as the compound, how does the “activity change, negative = inhibition” value read?
**A.** 0.92%

**Q.** Which “outcome” value does the source give for Cc1c(N(C)C)c(=O)n(-c2ccccc2)n1C here?
**A.** inactive

**Q.** Which “outcome” value does the source give for O=C(Cn1ccnc1[N+](=O)[O-])NCc1ccccc1 here?
**A.** inactive

**Q.** Which “activity change, negative = inhibition” value does the source give for COc1ccccc1Oc1c(NS(=O)(=O)c2ccc(C(C)(C)C)cc2)nc(-c2ncccn2)nc1OCCO here?
**A.** -18.7%

**Q.** O=S1(=O)OC(c2ccc(O)cc2)(c2ccc(O)cc2)c2ccccc21 was tested. Which “outcome” value did it give?
**A.** inactive

**Q.** With CC1CC(OC(=O)c2ccccc2O)CC(C)(C)C1 (centres undefined) as the compound, how does the “outcome” value read?
**A.** inactive

**Q.** Which “activity change, negative = inhibition” value does the source give for Cc1cc(C)nc(NS(=O)(=O)c2ccc(N)cc2)n1 here?
**A.** 4.96%

**Q.** Which “outcome” value does the source give for C[C@@H](N)C(=O)O here?
**A.** inactive

**Q.** Which “outcome” value does the source give for Cc1cc(O)cc(C)c1Cl here?
**A.** inactive

**Q.** How did the “outcome” value turn out when CC(=O)NCc1c(I)c(NC(C)=O)c(I)c(C(=O)O)c1I was run?
**A.** inactive

**Q.** CCc1cccc(CC)c1NC(=O)CN(CC(=O)O)CC(=O)O was tested. Which “outcome” value did it give?
**A.** inactive
